Measured values published in ChEMBL document CHEMBL2218924, “A broad activity screen in support of a chemogenomic map for kinase signalling research and drug discovery” (Biochem J, 2013).

What was measured:
[1] = target: T1, cGMP-dependent protein kinase 1 (Homo sapiens) (UniProt Q13976); settings: at 1 µM
T1 sequence (whole entry): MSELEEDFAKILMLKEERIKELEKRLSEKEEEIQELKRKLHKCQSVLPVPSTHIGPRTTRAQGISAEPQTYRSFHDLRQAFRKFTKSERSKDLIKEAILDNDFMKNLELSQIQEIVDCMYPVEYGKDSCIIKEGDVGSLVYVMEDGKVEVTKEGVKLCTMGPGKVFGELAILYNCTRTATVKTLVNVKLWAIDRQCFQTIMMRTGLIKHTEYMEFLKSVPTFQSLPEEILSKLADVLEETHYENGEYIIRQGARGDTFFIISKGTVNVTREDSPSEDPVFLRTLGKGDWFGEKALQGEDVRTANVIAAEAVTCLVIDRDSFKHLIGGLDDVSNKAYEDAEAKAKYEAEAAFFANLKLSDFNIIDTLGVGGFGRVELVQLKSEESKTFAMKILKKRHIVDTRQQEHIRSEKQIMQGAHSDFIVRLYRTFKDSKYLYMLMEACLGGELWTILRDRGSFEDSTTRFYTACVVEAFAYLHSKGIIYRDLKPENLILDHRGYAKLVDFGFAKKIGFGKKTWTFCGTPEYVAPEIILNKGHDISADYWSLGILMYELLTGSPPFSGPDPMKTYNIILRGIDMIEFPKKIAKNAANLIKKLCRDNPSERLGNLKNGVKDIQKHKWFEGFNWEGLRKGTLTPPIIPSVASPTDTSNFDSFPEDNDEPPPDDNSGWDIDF

[2] = target: T1, cGMP-dependent protein kinase 1 (Homo sapiens); settings: at 10 µM
[3] = target: T1, cGMP-dependent protein kinase 1 (Homo sapiens); settings: at 1 µM; remark: listed apart in the source
[4] = target: T1, cGMP-dependent protein kinase 1 (Homo sapiens); settings: at 10 µM; remark: listed apart in the source
[5] = target: T2, MAP kinase-activated protein kinase 5 (Homo sapiens) (UniProt Q8IW41); settings: at 1 µM
T2 sequence (whole entry): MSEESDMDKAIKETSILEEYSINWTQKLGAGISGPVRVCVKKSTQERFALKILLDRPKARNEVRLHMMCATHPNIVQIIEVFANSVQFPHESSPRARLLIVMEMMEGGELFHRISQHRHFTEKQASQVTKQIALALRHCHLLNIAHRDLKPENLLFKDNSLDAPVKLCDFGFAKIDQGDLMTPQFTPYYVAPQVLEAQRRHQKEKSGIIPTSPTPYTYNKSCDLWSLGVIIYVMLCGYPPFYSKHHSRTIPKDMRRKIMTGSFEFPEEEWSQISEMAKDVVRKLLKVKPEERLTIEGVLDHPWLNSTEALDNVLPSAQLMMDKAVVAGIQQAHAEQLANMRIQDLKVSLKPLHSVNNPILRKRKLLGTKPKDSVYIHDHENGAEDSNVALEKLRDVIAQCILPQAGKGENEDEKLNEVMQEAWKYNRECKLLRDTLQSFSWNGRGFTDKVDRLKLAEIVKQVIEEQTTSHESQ

[6] = target: T2, MAP kinase-activated protein kinase 5 (Homo sapiens); settings: at 10 µM
[7] = target: Serine/threonine-protein kinase N2 (Homo sapiens) (UniProt Q16513); settings: at 1 µM
Chain of Serine/threonine-protein kinase N2 (Homo sapiens) (Q16513 whole entry, looked up): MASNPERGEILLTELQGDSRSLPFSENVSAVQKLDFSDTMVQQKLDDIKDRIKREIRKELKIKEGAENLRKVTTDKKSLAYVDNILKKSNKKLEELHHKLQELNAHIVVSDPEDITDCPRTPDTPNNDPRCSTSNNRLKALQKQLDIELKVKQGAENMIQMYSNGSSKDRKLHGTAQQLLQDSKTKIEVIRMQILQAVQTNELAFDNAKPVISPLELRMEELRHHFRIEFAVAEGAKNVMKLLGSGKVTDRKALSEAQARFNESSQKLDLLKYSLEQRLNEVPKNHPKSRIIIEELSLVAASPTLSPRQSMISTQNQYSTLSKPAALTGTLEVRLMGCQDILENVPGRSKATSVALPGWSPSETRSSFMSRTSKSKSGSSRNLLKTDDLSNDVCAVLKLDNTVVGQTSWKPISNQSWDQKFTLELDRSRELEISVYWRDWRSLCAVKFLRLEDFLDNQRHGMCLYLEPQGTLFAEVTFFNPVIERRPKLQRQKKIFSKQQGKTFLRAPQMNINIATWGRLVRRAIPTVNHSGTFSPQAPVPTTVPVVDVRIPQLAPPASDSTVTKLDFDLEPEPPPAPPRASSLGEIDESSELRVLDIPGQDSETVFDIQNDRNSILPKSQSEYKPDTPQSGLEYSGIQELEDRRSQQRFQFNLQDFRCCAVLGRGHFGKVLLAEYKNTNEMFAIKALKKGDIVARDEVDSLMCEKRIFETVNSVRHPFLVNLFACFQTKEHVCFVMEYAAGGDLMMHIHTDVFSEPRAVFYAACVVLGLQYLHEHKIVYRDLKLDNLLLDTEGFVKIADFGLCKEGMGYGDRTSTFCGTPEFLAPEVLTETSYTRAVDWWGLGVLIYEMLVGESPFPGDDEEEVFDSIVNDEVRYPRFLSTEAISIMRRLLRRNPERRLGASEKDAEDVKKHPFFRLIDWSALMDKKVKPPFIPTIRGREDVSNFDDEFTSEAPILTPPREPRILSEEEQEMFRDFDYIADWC

[8] = target: Serine/threonine-protein kinase N2 (Homo sapiens) (UniProt Q16513); settings: at 10 µM
[9] = target: Tyrosine-protein kinase FRK (Homo sapiens) (UniProt P42685); settings: at 1 µM
Chain of Tyrosine-protein kinase FRK (Homo sapiens) (P42685 whole entry): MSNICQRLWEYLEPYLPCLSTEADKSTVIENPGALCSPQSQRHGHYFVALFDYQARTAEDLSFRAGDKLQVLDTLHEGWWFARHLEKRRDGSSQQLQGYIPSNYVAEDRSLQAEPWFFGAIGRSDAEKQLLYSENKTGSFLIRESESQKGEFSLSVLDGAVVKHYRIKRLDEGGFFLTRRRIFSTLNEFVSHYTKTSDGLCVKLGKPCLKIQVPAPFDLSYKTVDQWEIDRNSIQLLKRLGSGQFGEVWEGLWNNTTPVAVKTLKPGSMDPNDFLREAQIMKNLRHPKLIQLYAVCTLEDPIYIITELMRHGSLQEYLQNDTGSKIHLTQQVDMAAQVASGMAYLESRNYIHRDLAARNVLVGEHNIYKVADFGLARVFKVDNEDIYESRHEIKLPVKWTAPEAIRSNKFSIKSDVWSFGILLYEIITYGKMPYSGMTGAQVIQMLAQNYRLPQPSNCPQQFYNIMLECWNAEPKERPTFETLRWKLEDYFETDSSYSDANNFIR

[10] = target: Tyrosine-protein kinase FRK (Homo sapiens) (UniProt P42685); settings: at 10 µM

Row | SMILES | residual activity [1] [%] | residual activity [2] [%] | residual activity [3] [%] | residual activity [4] [%] | residual activity [5] [%] | residual activity [6] [%] | residual activity [7] [%] | residual activity [8] [%] | residual activity [9] [%] | residual activity [10] [%]
1 | Nc1n[nH]c2nnc(-c3c(-c4ccccc4)nn4ccccc34)cc12 | 95 | 104 | 92 | 76 | 104 | 101 | 91 | 76 | 99 | 46
2 | C[C@@H](N)[C@H]1CC[C@H](C(=O)Nc2ccncc2)CC1 | 77 | 31 | 73 | 30 | 112 | 102 | 16 | 4 | 98 | 97
3 | O=C1NC(=O)c2cc(Nc3ccc(F)cc3)c(Nc3ccc(F)cc3)cc21 | 98 | 97 | 92 | 73 | 74 | 39 | 90 | 84 | 83 | 41
4 | O=C1NC(=O)/C(=C/c2ccc3c(c2)OC(F)(F)O3)S1 | 105 | 108 | 72 | 52 | 106 | 37 | 117 | 97 | 101 | 107
5 | O=C1NC(=O)/C(=C\c2ccc3nccnc3c2)S1 | 125 | 97 | 80 | 62 | 96 | 93 | 103 | 94 | 110 | 93
6 | CCN(CC)CCCCN1c2ccccc2Oc2ccc(Cl)cc21 | 113 | 110 | 97 | 94 | 96 | 112 | 107 | 124 | 105 | 119
7 | Oc1n[nH]c2nnc(-c3c(-c4ccccc4)nn4ccccc34)cc12 | 99 | 100 | 89 | 78 | 115 | 112 | 86 | 86 | 88 | 92
8 | Ic1cccc(CSc2nnc(-c3ccncc3)o2)c1 | 105 | 96 | 88 | 49 | 105 | 117 | 83 | 70 | 77 | 78
9 | CC#CC(=O)Nc1cc2c(Nc3ccc(F)c(Cl)c3)ncnc2cn1 | 103 | 102 | 86 | 92 | 84 | 77 | 94 | 98 | 97 | 92
10 | CO[C@H]1[C@@H](OC)C[C@H](C)[C@@H](OC)C2=CC(=O)C=C(NC(=O)/C(C)=C/C=C/[C@H](OC)[C@@H](OC(N)=O)/C(C)=C/[C@@H]1C)C2=O | 102 | 105 | 85 | 81 | 107 | 95 | 111 | 96 | 114 | 93
11 | N#C/C(=C(\N)Sc1ccc(N)cc1)c1ccccc1C(F)(F)F | 97 | 95 | 100 | 33 | 91 | 90 | 68 | 48 | 94 | 95
12 | NC(=O)c1ccc2[nH]c(-c3ccc(Oc4ccc(Cl)cc4)cc3)nc2c1 | 99 | 105 | 105 | 77 | 91 | 67 | 101 | 90 | 94 | 106
13 | Cc1ccc(S(=O)(=O)/C=C/C#N)cc1 | 85 | 99 | 107 | 92 | 110 | 111 | 90 | 87 | 70 | 82
14 | COc1cc2ncnc(Nc3ccc(O)c(Br)c3)c2cc1OC | 94 | 76 | 70 | 47 | 77 | 70 | 87 | 61 | 35 | 5
15 | Cn1cnc2cc3c(Nc4cccc(Br)c4)ncnc3cc21 | 115 | 87 | 93 | 88 | 78 | 78 | 101 | 97 | 72 | 28
16 | O=C1Nc2cc(Br)ccc2/C1=C1/Nc2ccccc2/C1=N\O | 90 | 109 | 78 | 61 | 76 | 90 | 75 | 92 | 2 | 0

Row | SMILES | residual activity [1] [%] | residual activity [2] [%] | residual activity [3] [%] | residual activity [4] [%] | residual activity [5] [%] | residual activity [6] [%] | residual activity [7] [%] | residual activity [8] [%] | residual activity [9] [%] | residual activity [10] [%]
17 | Cc1ccc(NC2=CC(=O)c3sc(C)nc3C2=O)cc1 | 91 | 95 | 105 | 88 | 110 | 114 | 93 | 89 | 87 | 90
18 | Oc1ccc(-c2nc(-c3ccc(F)cc3)c(-c3ccncc3)[nH]2)cc1 | 108 | 66 | 108 | 78 | 110 | 80 | 107 | 47 | 65 | 12
19 | CCOc1cc2ncnc(Nc3cccc(Br)c3)c2cc1OCC | 108 | 91 | 95 | 66 | 79 | 82 | 93 | 79 | 40 | 5
20 | c1ccc2c(-c3ccncc3)c[nH]c2c1 | 76 | 23 | 54 | 12 | 87 | 90 | 30 | 8 | 88 | 97
21 | Cc1nc2cc3nc(-c4cccs4)cnc3cc2n1C | 117 | 96 | 99 | 103 | 81 | 56 | 97 | 100 | 99 | 76
22 | COc1cc2ncnc(Nc3ccc(Oc4ccccc4)cc3)c2cc1OC | 119 | 143 | 76 | 110 | 120 | 118 | 91 | 120 | 39 | 7
23 | CNc1cc2c(Nc3cccc(Br)c3)ncnc2cn1 | 112 | 108 | 75 | 62 | 89 | 94 | 84 | 93 | 92 | 37
24 | O=C1NC(=O)c2c1c1c3ccccc3[nH]c1c1[nH]c3cc(Br)ccc3c21 | 99 | 113 | 92 | 83 | 105 | 106 | 87 | 84 | 94 | 90
25 | O=C1c2ccccc2-[n+]2ccc3c([nH]c4ccccc43)c21 | 94 | 116 | 83 | 75 | 119 | 124 | 86 | 92 | 95 | 92
26 | Nc1ccc2ncnc(NCCc3ccc(Oc4ccccc4)cc3)c2c1 | 108 | 109 | 86 | 75 | 89 | 90 | 98 | 78 | 93 | 109
27 | O=[N+]([O-])c1ccc(-c2nc(-c3ccc(F)cc3)c(-c3ccncc3)[nH]2)cc1 | 98 | 103 | 105 | 92 | 112 | 107 | 119 | 93 | 57 | 60
28 | CO[C@@H]1[C@H](N(C)C(=O)c2ccccc2)C[C@H]2O[C@]1(C)n1c3ccccc3c3c4c(c5c6ccccc6n2c5c31)C(=O)NC4 | 8 | 4 | 4 | 3 | 102 | 57 | 2 | 1 | 33 | 23
29 | O=C(Nc1cccc(Nc2cc(Nc3cccc(C(F)(F)F)c3)ncn2)c1)C1CC1 | 117 | 100 | 81 | 88 | 110 | 24 | 93 | 93 | 101 | 73
30 | Cc1cc2ncc(-c3ccccc3)nc2cc1C | 110 | 130 | 83 | 94 | 101 | 73 | 102 | 107 | 105 | 88
31 | COc1ccc(CNc2nc(N(CCO)CCO)nc3c2ncn3C(C)C)cc1 | 93 | 101 | 109 | 101 | 100 | 102 | 104 | 77 | 95 | 87
32 | c1ccc(-c2n[nH]c3c2oc2ccccc23)cc1 | 99 | 100 | 75 | 93 | 97 | 58 | – | – | – | –
